eLon inh = inhibitors of E. coli Lon protease | purified E. coli Lon protease, fluorescence polarization | inhibition, % at 7.94 µM | 360,000 tested, 0.42% active | AID 602123; in the data active = inhibition above about 13%, passing the limit was not always enough;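 also: 0% = enzyme with probe and DMSO and 100% = no enzyme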
C-LANA FP = blocks KSHV LANA C-terminal domain binding to DNA | MBP-C-LANA/FAM-LBS DNA binding, fluorescence polarization | inhibition, % at 9 µM | 340,000 tested, 0.078% active;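 active = highest replicate inhibition at or above 60% at 9 µM, even if other replicates fall short; inactive = all replicates below 60% inhibition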;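 also: 0% = neutral control wells and 100% = 4 µM acridine orange control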
EBV gp42 block = EBV gp42 inhibition; Fluorescence polarization binding assay, mP read-out; inhibition, % (tested at 21.74 µM); 220,000 tested, 0.42% active; in the data active = inhibition above about 50%
LANA-H2A inh = blocks KSHV LANA binding to histone H2A/H2B. cell-free LANA-H2A/H2B peptide, fluorescence polarization. inhibition, % (concentration not given with the values). 320,000 tested, 0.6% active. AID 2629; in the data active = inhibition mostly above about 10%, no sharp cut-off; inactive = mostly below about 6.7%
Target sequence (Q9QR71 whole entry, looked up): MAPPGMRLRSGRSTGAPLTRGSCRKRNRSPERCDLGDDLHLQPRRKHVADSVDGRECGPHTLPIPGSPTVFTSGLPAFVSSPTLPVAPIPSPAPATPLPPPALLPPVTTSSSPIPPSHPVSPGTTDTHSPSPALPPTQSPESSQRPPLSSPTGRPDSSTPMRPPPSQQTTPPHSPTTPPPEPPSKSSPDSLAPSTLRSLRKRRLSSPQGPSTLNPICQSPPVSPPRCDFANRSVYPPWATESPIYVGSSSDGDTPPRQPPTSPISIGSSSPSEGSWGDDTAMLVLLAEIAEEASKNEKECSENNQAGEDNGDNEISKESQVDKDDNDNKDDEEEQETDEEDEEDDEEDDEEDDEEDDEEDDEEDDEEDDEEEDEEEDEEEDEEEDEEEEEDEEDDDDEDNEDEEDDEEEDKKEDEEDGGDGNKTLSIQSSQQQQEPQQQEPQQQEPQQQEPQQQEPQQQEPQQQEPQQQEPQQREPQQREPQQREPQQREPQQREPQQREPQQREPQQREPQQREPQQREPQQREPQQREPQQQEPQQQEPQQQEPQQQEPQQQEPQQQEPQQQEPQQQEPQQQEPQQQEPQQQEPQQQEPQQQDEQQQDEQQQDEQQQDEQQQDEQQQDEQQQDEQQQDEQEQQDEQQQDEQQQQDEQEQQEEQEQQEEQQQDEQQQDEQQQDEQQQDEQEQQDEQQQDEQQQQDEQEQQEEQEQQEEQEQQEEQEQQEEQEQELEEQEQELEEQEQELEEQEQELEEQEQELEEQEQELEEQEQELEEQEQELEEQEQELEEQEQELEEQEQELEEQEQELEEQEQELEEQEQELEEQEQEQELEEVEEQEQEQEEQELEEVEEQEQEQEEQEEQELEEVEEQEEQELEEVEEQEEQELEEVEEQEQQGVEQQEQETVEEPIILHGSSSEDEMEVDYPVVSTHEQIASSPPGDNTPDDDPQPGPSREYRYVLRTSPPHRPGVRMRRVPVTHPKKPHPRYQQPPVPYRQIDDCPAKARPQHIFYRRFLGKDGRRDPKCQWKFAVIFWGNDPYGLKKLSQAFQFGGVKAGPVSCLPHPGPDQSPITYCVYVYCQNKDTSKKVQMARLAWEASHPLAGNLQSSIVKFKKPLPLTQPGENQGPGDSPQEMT
GLD-1 TGE inh = GLD-1-TGE RNA interaction inhibition (C. elegans) | Q17339 | purified GLD-1 + fluorescein TGE RNA, fluorescence polarization | inhibition, % at 5.96 µM | 320,000 tested, 0.44% active | AID 2280;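 active = percent inhibition above a per-plate cutoff, the plate mean of test compounds plus 3 SD, cut at about 30% in these data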;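 also: 0% = DMSO wells with GLD-1 and probe and 100% = wells lacking GLD-1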
Keap1-Nrf2 PPI = Keap1-Nrf2 (human) interaction inhibition | Q14145 | Keap1 Kelch-Nrf2 peptide fluorescence polarization, 1536-well | inhibition, % at 9.4 µM | 340,000 tested, 0.15% active | AID 504523; in the data active = inhibition above about 12%;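 also: human Keap1 Kelch domain with fluorescein labeled Nrf2 9mer peptide probe; 0% = neutral control wells and 100% = peptide positive control; higher means more block of Keap1 binding to Nrf2 peptide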
eLon confirm = E. coli Lon inhibition confirmation; shares compounds with eLon inh; purified E. coli Lon, fluorescence polarization; inhibition, % at 7.94 µM; 1,400 tested, 31% active; AID 602230; in the data active = inhibition above about 16%;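 also: 0% = enzyme with probe and DMSO and 100% = no enzyme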
* = called active by the depositor; nt = not tested or not shown; + = active, no number. Hits are enriched below; roughly 1.5% of the tested compounds scored in any of these assays.

SMILES	eLon inh	C-LANA FP	EBV gp42 block	LANA-H2A inh	GLD-1 TGE inh	Keap1-Nrf2 PPI	eLon confirm
Cc1[nH]c2ccccc2c1/C=N/NC(=O)c1cccc(F)c1	31*	0	-12	2	-1	0	7
CC(C)S(=O)(=O)c1csc(NC(=O)Nc2cccc([N+](=O)[O-])c2)c1Cl	22*	1	-4	7	1	-1	-6
CCN(CC)C(=S)Nc1ccc(Cl)c(Cl)c1	17*	1	-7	-4	-1	-3	32*
CN1OC[C@@H]2CN(C(=O)Nc3ccccc3)[C@H](c3ccc(N4CCCCC4)cc3)C[C@@H]21	-2	nt	nt	nt	nt	nt	nt
Brc1ccc(C2=CC(c3cccs3)n3ncnc3N2)cc1 (stereo unspecified)	141*	101*	161*	59*	151*	55*	161*
CC1(C(=O)Nc2ccc3ccccc3c2)CCC(=O)N1CCCn1ccnc1 (stereo unspecified)	5	nt	nt	nt	nt	nt	nt
O=C(NCCSCc1ccc(Cl)cc1)c1cccs1	-5	0	-1	-3	2	-4	nt
CC(NS(=O)(=O)c1ccccc1)C1CC2CCC1C2 (stereo unspecified)	23*	0	nt	-2	6	-2	-2
CCOP(=O)(OCC)C(NC(=O)c1cc([N+](=O)[O-])cc([N+](=O)[O-])c1)C(F)(F)F (stereo unspecified)	21*	0	-19	-4	6	-4	24*
N#C/C(=C/c1ccc(-c2ccc(S(N)(=O)=O)cc2)o1)C(=O)Nc1ccccc1	-12	2	-139	-2	-1	4	nt
CCNC(=O)c1c(C)nc2ccccn12	16*	-2	-6	-1	3	-5	-3
O=C(c1[nH]c(C(F)(F)F)nc1-c1ccccc1)N1CCc2c([nH]c3ccccc23)C1	-1	nt	nt	nt	nt	nt	nt
O=C(CCCn1c(=S)[nH]c2cc3c(cc2c1=O)OCO3)NCCc1ccccc1Cl	-4	-1	nt	1	-8	-3	nt
Cc1cc(C(=O)COc2cccc3cccnc23)c(C)n1C	71*	38	11	15	151*	24*	2
CCOc1ccccc1NC(=O)CN1CCCCCC1	-1	2	nt	1	3	1	nt
CCN(C(=O)COC(=O)C(c1ccccc1)c1ccccc1)c1c(N)n(Cc2ccccc2)c(=O)[nH]c1=O	25*	1	nt	nt	nt	-6	-2
c1ccc2c(c1)CCN(C1=Nc3cccc4cccc1c34)C2	35*	2	41	nt	nt	1	106*
Cc1cc(Br)cn2c(Cc3ccsc3)c(-c3ccc(F)cc3)nc12	25*	nt	nt	nt	nt	nt	3
COc1ccc(NC(=O)C2(C)Cc3c(-c4cccc(NC(C)=O)c4)ccnc3O2)cn1 (stereo unspecified)	28*	nt	nt	nt	nt	nt	2
N#CCC(=O)N/N=C\c1ccccc1OC/C=C/c1ccccc1	-11	1	nt	13	-13	0	nt
CCc1ccc2cc(F)cc(F)c2n1	-11	nt	nt	nt	nt	nt	nt
COc1ccc(/C=C/C(=O)OCC(=O)N2c3ccccc3CC2C)c(OC)c1 (stereo unspecified)	14*	nt	nt	nt	nt	nt	-4
COc1ccccc1CCNC(=O)C(=O)NCC1OCCN1S(=O)(=O)c1ccc(Cl)cc1 (stereo unspecified)	16*	1	nt	1	6	0	-5
COc1ccc(NC(=S)N=Nc2c(O)[nH]c3ccccc23)cc1	13	0	-6	-3	1	-3	nt
Cc1ccc(NC(=O)COC(=O)c2ccc([N+](=O)[O-])o2)cc1S(=O)(=O)N1CCCCC1	14	1	-15	2	-3	-6	nt
SMILES	eLon inh	C-LANA FP	EBV gp42 block	LANA-H2A inh	GLD-1 TGE inh	Keap1-Nrf2 PPI	eLon confirm
CCN(CC(=O)NCc1ccc(Cl)cc1)C(=O)CCC(=O)c1ccc(C)cc1	-3	-1	nt	4	3	-2	nt
COc1ccc(NC(=O)NN(C(=O)c2ccccc2)C(C)(C)C)cc1	-2	-1	-8	0	4	-4	nt
CCCCC1=CC2=C(c3ccco3)C(=O)C(C)(OC(=O)c3ccc(OC)cc3)C(=O)C2=CN1CCc1ccccn1 (stereo unspecified)	37*	1	46	-1	16	-5	-18
C=CCOC(=O)C1=C[C@H](c2coc3ccccc3c2=O)[C@@H](CCCO)[C@H](OCC)O1	26*	-1	-6	-1	6	-2	1
COc1ccc(NC(=O)c2cccc(N3C(=O)c4cccc([N+](=O)[O-])c4C3=O)c2)cc1	19*	1	nt	8	0	1	0
COc1ccc(/C=C2\Oc3cc(OC(=O)N4CCOCC4)ccc3C2=O)cc1	-8	1	-17	3	1	-4	nt
COc1ccccc1N(CC(=O)NC1CCCC1)C(=O)CCC(=O)Nc1ccccn1	18*	1	nt	4	9	6	-18
O=C(NN=C1CCCC1)c1sc2ccccc2c1Cl	-14	-1	-12	1	14	-1	nt
Cc1nn(C)c(Cl)c1CN1CCC(CO)(CCOc2ccccc2)CC1	-6	-4	2	1	-5	0	nt
Cc1ccc(/C=C/C(=O)Nc2cccc3cccnc23)o1	70*	5	-10	4	68*	-1	30*
N#C/C(=C\c1ccc(-c2ccc(F)cc2)o1)C(=O)Nc1nc(-c2cccs2)cs1	1	1	12	2	9	-3	nt
Cc1ccc(S(=O)(=O)CNC(=S)c2ccc3ccccc3c2)cc1	20*	0	1	3	-2	0	12
C1=C(c2ccc(-c3ccccc3)cc2)Nc2ncnn2C1c1ccco1 (stereo unspecified)	+	27	150*	nt	nt	6	70*
COc1ccc(NC(=O)N(C)C[C@@H]2Oc3ncc(Br)cc3C(=O)N([C@@H](C)CO)C[C@@H]2C)cc1	1	nt	nt	nt	nt	nt	nt
CCCc1nn(C)c(C(=O)Nc2cccc(Cl)c2)c1Cl	30*	1	-7	-5	-5	-4	2
CC(=O)c1c(C)[nH]c(C(=O)CSc2nnc(-c3ccco3)n2Cc2ccccc2)c1C	1	1	-7	2	-2	-4	nt
CCCCn1c(SCC(=O)c2ccc(O)c(O)c2)nc2ccsc2c1=O	6	-2	5	2	5	-6	nt
CCOC(=O)c1c(NC(=O)CSc2nc3ccc(C)cc3[nH]2)sc2c1CC(C)(C)NC2(C)C	-21	-20	nt	-6	-16	0	nt
CC1CCN(C2(O)C(=O)Nc3ccc([N+](=O)[O-])cc32)CC1 (stereo unspecified)	-8	-1	4	2	-1	-3	nt
O=C(NC12CC3CC(CC(C3)C1)C2)c1cc([N+](=O)[O-])ccc1N1CCOCC1	19*	4	-2	3	-5	-4	-7
O=C(c1ccccc1F)N1CCC2CC1c1cc(N3CCCCC3)ccc12 (stereo unspecified)	-1	nt	nt	nt	nt	nt	nt
COc1ccc(OCCN2CCC(C(=O)NC(c3ccc(F)cc3)c3ccc4ccccc4n3)CC2)cc1 (stereo unspecified)	24*	nt	nt	nt	nt	nt	-16

High-throughput results as filed in PubChem BioAssay.
